Results reported in PubChem BioAssay (NCI).
Where “and” joins values, the source holds several entries; their conditions need not be identical. Equal entries are not always repeated. The panel holds about 83,000 compounds, 20% with a hit somewhere; the sample as a whole holds those more often.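 In brief: 96-well plates, 48 h treatment, single concentration, percent growth endpoint.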 Calls of active or inactive are those of the source. How the source made its calls: active means growth percent below 10; inactive means the rest.

Tested on: CCRF-CEM leukemia
Test: NCI-60 one-dose screen, 48 h (100 = growth as untreated, 0 = no growth, -100 = all killed)
Conditions: 10 µM

Structure (SMILES) | growth
COc1ccccc1[As]=[As]c1ccccc1OC (stereo not drawn) | 2.34% (active)
O=S(=O)(F)c1ccc(Cl)cc1 | 92.7% (inactive)
C/C1=C\[C@H](C)C[C@H](C)OC(=O)C[C@H](c2ccc(O)cc2)NC(=O)[C@@H](Cc2c(Br)[nH]c3ccccc23)N(C)C(=O)[C@H](C)NC(=O)[C@@H](C)C1 | -21.5% (active)
CC1CCC2(OC1)OC1C(O)C3C4CCC5CC(OC6OC(CO)C(OC7OC(CO)C(O)C(OC8OCC(O)C(O)C8O)C7OC7OC(CO)C(O)C(OC8OC(CO)C(O)C(O)C8O)C7O)C(O)C6O)C(O)CC5(C)C4CCC3(C)C1C2C (stereo not drawn) | -15.7% (active)
[Cl][Hg][c]1ccc2ccccc2c1 | 0.0061% (active)
COc1cc(/C=C(/C)[N+](=O)[O-])ccc1O | -35% (active)
O=[N+]([O-])c1cc[n+]([O-])c2ccccc12 | -11.1% (active)
[O-][n+]1ccccc1S | 8.62% (active)
NNc1ccccc1 | 42.7% (inactive)
O=C1CCC(=O)N1SC(Cl)(Cl)Cl | 94.5% (inactive)
Cc1cc([N+](=O)[O-])c2ccccc2[n+]1[O-] | 17% (inactive) and -2.8% (active)
CC/C(=C/c1ccc(OC)cc1)[N+](=O)[O-] | -9.4% (active)
COc1cc(/C=C\[N+](=O)[O-])ccc1O | 6.86% (active) and 70.4% (inactive)
Oc1c(I)cc(I)cc1I | 94.5% (inactive)
COC(=O)C1C(O)C(C)C(O)C(C)/C=C\C=C(C)C(=O)Nc2c(C)c(OC(C)=O)c3c(c2O)C(=O)C(C)=C2OCOC(=C23)C(C)=CC(C)(O)C(O)C(C)C1O (stereo not drawn) | 96.1% (inactive)
C=C1C(=O)O[C@@H]2C[C@@H](C)[C@@H]3C=CC(=O)[C@@]3(C)[C@@H](O)[C@H]12 | -42.4% (active)
CC12OOC(c3ccccc31)c1c2ccc2ccccc12 (stereo not drawn) | -41.8% (active)
Cn1c(O)c(N=O)c(=O)n(C)c1=O | 111% (inactive) and 113% (inactive)
CC(C)C1(NC(=O)C2CC3c4cccc5[nH]cc(c45)CC3N(C)C2)OC2(O)C3CCCN3C(=O)C(Cc3ccccc3)N2C1=O (stereo not drawn) | 135% (inactive)
C#CC1(O)CCC(C(C)(C)C)CC1 (stereo not drawn) | 96.6% (inactive)
O=[N+]([O-])/C=C/c1ccc(Cl)cc1[N+](=O)[O-] | 8.23% (active)
COC(C(=O)C(O)C(C)O)C1Cc2cc3cc(OC4CC(OC(C)=O)C(OC5CC(O)C(OC)C(C)O5)C(C)O4)cc(O)c3c(O)c2C(=O)C1OC1CC(OC2CC(OC3CC(C)(O)C(OC(=O)C(C)C)C(C)O3)C(O)C(C)O2)C(O)C(C)O1 (stereo not drawn) | -13.4% (active)
COC12c3c(C)cc(O)c4c(=O)occ(c34)C(=O)C1C13COC(=O)c4c(O)cc(C)c(c41)C(=O)C2C3OC(C)=O (stereo not drawn) | 96.2% (inactive)
[Cl][Sn]([c]1ccccc1)([c]1ccccc1)[c]1ccccc1 | -46% (active)
C=NCC#N | 118% (inactive)
CC(=O)[O][Hg][c]1c(C)c(C)cc(C)c1C | 3.85% (active)
[Cl][Hg][c]1ccc(Cl)s1 | -11% (active)
COc1ccc(/C=C(\C)[N+](=O)[O-])cc1OC | -16.4% (active)
